# According to publication PMC7862700, “An all-to-all approach to the identification of sequence-specific readers for epigenetic DNA modifications on cytosine”:
# What was measured:
# Assay in all cases: DAPPL (digital affinity profiling via proximity ligation, sequencing); 10 mM Tris-HCl pH 7.5, 50 mM NaCl, 1 mM DTT, 4% glycerol, room temperature, 30 min; GST-TFs on glutathione beads, 16-mer random dsDNA library, 0.1% formaldehyde crosslink after washing; high values mean tight binding
# FLI1 = target: T1, FLI1 (Homo sapiens, UniProt Q01543 1-452); conditions: protein: recombinant; tags: N-terminal GST; dsDNA, one strand shown
# T1 sequence: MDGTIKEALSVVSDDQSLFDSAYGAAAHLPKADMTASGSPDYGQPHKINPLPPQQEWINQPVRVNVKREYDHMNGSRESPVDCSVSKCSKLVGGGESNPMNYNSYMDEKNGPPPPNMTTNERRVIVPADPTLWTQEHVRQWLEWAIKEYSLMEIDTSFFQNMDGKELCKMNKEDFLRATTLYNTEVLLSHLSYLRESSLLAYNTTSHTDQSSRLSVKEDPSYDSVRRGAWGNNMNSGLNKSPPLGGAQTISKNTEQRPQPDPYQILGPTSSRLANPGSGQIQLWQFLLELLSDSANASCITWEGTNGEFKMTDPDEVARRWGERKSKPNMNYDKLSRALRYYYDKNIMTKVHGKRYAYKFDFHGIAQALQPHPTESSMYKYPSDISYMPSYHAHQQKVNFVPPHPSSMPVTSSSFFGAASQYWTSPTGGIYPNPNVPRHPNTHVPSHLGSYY
# Summary of the method: (§1)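 Pools of DNA-barcoded human transcription factors, expressed in yeast as GST fusions on glutathione beads and combined with a tag-only sample, were incubated with 200 nmole of a 16-mer random double-stranded DNA library. Incubation took 30 min at room temperature in Tris/NaCl/DTT/glycerol buffer and was followed by washing, 0.1% formaldehyde crosslinking, proximity ligation (BsaI/T4 ligase, 1 h, 37 °C), PCR amplification and sequencing on an Illumina NextSeq500. Binding signal is the ratio of a hexamer's read frequency for a factor to its frequency for the tag-only sample.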
# ELK1 = target: T2, ELK1 (Homo sapiens, UniProt P19419 1-428); conditions: protein: recombinant; tags: N-terminal GST; dsDNA, one strand shown
# T2 sequence: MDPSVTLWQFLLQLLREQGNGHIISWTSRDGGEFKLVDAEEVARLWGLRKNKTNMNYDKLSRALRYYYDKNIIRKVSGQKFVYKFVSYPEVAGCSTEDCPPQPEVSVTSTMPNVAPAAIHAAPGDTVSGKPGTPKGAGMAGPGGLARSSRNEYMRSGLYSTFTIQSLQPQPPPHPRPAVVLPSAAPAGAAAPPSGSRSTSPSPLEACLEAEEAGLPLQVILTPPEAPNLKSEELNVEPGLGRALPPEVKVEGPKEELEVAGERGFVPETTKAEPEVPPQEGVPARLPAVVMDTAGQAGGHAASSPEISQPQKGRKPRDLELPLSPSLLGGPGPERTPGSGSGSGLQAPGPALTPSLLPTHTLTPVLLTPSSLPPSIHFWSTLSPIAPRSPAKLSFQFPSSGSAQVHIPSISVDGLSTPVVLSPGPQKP
# Summary of the method: as §1
# GABPA = target: T3, GABPA (Homo sapiens, UniProt Q06546 1-454); conditions: protein: recombinant; tags: N-terminal GST; dsDNA, one strand shown
# T3 sequence: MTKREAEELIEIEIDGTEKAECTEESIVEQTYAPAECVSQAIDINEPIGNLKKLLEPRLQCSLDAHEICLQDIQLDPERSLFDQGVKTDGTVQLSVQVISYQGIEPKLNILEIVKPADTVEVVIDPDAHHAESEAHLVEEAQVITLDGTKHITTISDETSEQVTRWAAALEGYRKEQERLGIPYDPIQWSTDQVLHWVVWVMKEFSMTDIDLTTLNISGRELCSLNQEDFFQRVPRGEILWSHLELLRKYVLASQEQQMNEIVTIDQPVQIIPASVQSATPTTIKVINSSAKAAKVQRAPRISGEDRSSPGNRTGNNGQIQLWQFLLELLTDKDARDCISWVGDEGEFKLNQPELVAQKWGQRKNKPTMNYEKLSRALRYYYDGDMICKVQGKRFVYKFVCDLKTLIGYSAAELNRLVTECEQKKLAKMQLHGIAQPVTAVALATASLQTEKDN
# Summary of the method: as §1
# ERG = target: T4, ERG (Homo sapiens, UniProt P11308 1-479); conditions: protein: recombinant; tags: N-terminal GST; dsDNA, one strand shown
# T4 sequence: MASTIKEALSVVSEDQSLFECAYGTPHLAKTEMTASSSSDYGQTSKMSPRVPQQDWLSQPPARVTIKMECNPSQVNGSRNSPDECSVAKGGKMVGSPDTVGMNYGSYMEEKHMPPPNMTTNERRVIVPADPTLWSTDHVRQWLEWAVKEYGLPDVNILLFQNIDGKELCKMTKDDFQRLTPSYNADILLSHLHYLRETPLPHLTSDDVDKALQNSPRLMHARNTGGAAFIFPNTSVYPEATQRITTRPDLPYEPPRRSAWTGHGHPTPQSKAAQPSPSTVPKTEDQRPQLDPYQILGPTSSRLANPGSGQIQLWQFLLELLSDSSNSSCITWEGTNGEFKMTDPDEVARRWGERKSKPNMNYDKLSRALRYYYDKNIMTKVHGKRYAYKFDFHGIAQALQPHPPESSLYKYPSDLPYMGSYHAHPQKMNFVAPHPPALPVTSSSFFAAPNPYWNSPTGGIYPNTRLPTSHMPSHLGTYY
# Summary of the method: as §1
# ELF1 = ELF1 (Homo sapiens, UniProt P32519 1-619); conditions: protein: recombinant; tags: N-terminal GST; dsDNA, one strand shown
# Summary of the method: as §1
# EHF = target: T5, EHF (Homo sapiens, UniProt Q9NZC4 1-300); conditions: protein: recombinant; tags: N-terminal GST; dsDNA, one strand shown
# T5 sequence: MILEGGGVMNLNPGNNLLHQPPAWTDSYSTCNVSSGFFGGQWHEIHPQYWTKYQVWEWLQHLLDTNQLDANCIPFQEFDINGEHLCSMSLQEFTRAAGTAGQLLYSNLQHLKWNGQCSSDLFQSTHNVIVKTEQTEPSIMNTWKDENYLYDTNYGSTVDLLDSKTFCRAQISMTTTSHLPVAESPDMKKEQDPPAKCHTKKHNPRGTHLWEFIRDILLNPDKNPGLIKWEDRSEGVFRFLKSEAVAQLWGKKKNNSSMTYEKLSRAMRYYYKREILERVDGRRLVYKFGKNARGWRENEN
# Summary of the method: as §1
# SPI1 = SPI1 (Homo sapiens, UniProt P17947 1-270); conditions: protein: recombinant; tags: N-terminal GST; dsDNA, one strand shown
# Summary of the method: as §1
# SPIB = SPIB (Homo sapiens, UniProt Q01892 1-262); conditions: protein: recombinant; tags: N-terminal GST; dsDNA, one strand shown
# Summary of the method: as §1
# ELK3 = target: T6, ELK3 (Homo sapiens, UniProt P41970 1-407); conditions: protein: recombinant; tags: N-terminal GST; dsDNA, one strand shown
# T6 sequence: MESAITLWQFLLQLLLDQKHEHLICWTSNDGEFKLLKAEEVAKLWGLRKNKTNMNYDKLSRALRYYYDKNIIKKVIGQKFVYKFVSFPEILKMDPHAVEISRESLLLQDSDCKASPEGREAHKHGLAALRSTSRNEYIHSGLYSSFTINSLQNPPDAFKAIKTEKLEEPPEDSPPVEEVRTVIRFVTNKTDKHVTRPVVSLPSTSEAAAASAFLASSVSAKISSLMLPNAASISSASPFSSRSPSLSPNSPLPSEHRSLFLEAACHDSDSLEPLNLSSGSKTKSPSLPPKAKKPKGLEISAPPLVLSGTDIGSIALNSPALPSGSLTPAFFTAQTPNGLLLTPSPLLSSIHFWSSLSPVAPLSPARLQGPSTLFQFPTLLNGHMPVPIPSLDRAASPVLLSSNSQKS
# Summary of the method: as §1
# FEV = target: T7, FEV (Homo sapiens, UniProt Q99581 1-238); conditions: protein: recombinant; tags: N-terminal GST; dsDNA, one strand shown
# T7 sequence: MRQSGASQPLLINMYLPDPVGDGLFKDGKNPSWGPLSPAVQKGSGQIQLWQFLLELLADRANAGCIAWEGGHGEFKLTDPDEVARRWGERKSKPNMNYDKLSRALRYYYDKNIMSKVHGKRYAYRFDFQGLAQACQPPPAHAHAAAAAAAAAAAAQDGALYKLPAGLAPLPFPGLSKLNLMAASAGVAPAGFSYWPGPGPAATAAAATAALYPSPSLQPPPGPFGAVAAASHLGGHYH
# Summary of the method: as §1
# ETV5 = ETV5 (Homo sapiens, UniProt P41161 1-510); conditions: protein: recombinant; tags: N-terminal GST; dsDNA, one strand shown
# Summary of the method: as §1
# HSF1 = HSF1 (Homo sapiens, UniProt Q00613 1-529); conditions: protein: recombinant; tags: N-terminal GST; chain copies: 3; dsDNA, one strand shown
# Summary of the method: as §1
# SPIC = target: T8, SPIC (Homo sapiens, UniProt Q8N5J4 1-248); conditions: protein: recombinant; tags: N-terminal GST; dsDNA, one strand shown
# T8 sequence: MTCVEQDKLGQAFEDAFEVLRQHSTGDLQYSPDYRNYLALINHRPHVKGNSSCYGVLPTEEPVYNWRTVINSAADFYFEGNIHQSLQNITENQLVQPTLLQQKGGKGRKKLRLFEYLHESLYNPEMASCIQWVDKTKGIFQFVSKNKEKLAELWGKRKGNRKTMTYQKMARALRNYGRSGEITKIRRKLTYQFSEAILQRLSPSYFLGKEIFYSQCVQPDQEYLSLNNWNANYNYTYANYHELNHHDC
# Summary of the method: as §1
# ELF4 = ELF4 (Homo sapiens, UniProt Q99607 1-663); conditions: protein: recombinant; tags: N-terminal GST; dsDNA, one strand shown
# Summary of the method: as §1
# ELK4 = target: T9, ELK4 (Homo sapiens, UniProt P28324-2 1-405); conditions: protein: recombinant; tags: N-terminal GST; dsDNA, one strand shown
# T9 sequence: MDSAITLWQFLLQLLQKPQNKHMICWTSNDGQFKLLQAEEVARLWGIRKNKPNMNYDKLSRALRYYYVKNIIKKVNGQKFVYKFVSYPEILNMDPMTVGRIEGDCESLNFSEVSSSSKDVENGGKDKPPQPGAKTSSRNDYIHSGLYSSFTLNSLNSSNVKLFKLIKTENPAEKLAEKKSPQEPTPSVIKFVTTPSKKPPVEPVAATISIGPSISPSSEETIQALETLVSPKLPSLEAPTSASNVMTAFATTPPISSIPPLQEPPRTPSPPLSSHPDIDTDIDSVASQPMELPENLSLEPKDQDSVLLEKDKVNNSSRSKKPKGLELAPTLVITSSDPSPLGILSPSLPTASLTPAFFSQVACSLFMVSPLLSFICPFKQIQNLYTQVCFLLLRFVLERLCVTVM
# Summary of the method: as §1
# ETV2 = target: T10, ETV2 (Homo sapiens, UniProt O00321 1-342); conditions: protein: recombinant; tags: N-terminal GST; dsDNA, one strand shown
# T10 sequence: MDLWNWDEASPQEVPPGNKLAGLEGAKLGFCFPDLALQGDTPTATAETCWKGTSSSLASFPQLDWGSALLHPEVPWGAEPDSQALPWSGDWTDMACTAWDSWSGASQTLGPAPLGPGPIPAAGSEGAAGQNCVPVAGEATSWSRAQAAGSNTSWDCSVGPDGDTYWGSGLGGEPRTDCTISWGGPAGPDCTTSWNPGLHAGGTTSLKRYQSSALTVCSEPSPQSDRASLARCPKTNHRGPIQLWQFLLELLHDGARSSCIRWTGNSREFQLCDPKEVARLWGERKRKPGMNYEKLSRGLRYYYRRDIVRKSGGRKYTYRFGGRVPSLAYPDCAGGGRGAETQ
# Summary of the method: as §1
# ELF3 = target: T11, ELF3 (Homo sapiens, UniProt P78545 1-371); conditions: protein: recombinant; tags: N-terminal GST; dsDNA, one strand shown
# T11 sequence: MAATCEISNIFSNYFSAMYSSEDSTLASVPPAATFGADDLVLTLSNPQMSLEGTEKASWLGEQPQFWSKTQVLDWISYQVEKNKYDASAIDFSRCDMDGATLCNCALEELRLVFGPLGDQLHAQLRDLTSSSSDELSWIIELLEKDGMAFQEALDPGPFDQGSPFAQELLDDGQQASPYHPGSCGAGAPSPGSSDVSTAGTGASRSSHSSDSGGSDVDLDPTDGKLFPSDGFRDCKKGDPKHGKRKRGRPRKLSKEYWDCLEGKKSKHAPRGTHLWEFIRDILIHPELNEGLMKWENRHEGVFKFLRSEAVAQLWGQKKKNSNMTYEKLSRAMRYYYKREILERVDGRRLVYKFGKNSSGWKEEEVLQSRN
# Summary of the method: as §1
# CRX = CRX (Homo sapiens, UniProt O43186 1-299); conditions: protein: recombinant; tags: N-terminal GST; dsDNA, one strand shown
# Summary of the method: as §1
# ETV1 = ETV1 (Homo sapiens, UniProt P50549 1-477); conditions: protein: recombinant; tags: N-terminal GST; dsDNA, one strand shown
# Summary of the method: as §1
# HSF1, sequence (Q00613 whole entry): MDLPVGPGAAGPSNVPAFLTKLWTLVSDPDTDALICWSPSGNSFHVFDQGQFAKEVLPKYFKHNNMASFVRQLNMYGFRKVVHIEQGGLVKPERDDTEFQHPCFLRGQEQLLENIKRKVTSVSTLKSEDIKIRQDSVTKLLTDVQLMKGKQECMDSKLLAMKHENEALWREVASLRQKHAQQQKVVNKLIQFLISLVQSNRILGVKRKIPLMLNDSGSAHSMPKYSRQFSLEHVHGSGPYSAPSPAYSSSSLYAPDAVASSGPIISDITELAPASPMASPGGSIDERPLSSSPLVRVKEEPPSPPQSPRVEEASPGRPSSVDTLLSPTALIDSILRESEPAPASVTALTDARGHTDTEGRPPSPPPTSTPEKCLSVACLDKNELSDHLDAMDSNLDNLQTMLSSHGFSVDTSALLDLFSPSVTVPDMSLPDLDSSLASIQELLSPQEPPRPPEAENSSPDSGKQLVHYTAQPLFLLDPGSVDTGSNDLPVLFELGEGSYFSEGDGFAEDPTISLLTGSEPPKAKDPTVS
# ELF1, sequence (P32519 whole entry): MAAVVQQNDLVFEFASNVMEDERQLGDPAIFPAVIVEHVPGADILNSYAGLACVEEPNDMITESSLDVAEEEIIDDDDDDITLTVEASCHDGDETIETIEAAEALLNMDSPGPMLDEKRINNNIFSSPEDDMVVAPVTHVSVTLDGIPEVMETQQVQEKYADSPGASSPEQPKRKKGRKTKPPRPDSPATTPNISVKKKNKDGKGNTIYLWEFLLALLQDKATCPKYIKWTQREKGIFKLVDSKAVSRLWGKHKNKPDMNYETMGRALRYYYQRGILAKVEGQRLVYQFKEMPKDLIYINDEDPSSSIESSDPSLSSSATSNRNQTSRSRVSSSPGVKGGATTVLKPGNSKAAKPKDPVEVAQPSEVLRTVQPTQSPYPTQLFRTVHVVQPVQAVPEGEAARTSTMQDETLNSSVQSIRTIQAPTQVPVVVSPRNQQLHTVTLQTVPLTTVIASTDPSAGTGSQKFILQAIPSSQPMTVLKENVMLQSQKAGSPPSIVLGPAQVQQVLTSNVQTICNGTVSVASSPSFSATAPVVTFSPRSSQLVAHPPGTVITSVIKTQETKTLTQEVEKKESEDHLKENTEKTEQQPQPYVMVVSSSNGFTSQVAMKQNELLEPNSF
# ELF4, sequence (Q99607 whole entry): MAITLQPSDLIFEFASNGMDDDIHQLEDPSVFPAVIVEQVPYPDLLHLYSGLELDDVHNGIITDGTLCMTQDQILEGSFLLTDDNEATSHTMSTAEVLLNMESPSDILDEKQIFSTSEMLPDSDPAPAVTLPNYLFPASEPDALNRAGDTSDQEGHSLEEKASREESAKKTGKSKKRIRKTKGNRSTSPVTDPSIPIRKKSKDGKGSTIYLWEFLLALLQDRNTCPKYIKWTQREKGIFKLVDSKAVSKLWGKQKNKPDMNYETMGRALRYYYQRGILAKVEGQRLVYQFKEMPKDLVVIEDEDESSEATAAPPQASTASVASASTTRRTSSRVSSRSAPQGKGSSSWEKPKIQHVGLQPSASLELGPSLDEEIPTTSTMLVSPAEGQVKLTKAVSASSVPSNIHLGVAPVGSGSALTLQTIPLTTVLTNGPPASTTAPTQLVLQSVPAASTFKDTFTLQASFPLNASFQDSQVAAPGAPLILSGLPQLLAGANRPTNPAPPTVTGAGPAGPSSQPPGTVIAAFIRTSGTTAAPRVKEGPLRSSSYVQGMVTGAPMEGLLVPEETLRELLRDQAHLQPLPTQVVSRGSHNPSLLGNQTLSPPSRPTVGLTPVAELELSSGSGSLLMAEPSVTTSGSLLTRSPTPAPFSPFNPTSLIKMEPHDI
# ETV5, sequence (P41161 whole entry): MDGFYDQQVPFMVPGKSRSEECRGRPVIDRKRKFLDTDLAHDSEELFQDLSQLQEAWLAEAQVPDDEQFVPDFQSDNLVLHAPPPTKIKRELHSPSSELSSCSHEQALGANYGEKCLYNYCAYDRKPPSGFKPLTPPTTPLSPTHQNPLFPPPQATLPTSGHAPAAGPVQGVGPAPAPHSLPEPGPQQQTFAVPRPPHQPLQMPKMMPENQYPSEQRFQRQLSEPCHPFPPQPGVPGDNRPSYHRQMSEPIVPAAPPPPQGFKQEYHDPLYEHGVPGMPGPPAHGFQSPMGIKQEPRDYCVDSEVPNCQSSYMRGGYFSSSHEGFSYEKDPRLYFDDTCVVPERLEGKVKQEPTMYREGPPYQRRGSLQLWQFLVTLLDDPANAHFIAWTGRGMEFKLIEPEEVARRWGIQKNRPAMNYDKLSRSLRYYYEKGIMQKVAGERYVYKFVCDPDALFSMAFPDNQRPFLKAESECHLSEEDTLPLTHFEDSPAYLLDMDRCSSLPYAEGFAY
# CRX, sequence (O43186 whole entry): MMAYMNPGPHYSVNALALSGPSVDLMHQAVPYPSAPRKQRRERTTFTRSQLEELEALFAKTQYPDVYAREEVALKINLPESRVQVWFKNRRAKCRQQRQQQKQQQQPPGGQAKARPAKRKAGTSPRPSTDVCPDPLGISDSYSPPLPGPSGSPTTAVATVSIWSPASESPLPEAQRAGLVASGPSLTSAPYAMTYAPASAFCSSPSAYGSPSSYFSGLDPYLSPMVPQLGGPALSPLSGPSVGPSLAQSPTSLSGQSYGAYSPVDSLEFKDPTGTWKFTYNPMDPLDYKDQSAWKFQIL
# SPIB, sequence (Q01892 whole entry): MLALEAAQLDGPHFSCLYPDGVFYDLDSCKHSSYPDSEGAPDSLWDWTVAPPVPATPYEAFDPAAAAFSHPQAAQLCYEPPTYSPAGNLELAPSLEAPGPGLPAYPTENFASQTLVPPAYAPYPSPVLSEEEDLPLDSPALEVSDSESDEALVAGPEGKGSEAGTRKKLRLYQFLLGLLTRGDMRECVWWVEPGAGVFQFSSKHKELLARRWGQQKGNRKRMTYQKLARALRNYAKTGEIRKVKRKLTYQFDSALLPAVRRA
# ETV1, sequence (P50549 whole entry): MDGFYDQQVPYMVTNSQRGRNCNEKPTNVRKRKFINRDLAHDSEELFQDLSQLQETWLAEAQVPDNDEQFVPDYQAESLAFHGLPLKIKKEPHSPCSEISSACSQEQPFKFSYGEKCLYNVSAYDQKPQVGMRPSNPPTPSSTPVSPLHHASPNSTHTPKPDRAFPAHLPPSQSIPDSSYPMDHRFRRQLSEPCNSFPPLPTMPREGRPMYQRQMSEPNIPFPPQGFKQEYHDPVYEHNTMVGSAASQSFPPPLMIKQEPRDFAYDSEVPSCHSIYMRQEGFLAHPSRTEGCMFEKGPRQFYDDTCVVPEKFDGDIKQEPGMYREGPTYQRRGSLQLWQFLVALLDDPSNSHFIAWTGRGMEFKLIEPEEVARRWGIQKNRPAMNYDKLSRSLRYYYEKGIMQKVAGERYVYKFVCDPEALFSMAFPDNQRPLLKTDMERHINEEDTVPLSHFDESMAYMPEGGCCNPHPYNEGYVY
sequence,measurement,setting,value
CCCACG,binding signal,FLI1,"1.17 fold enrichment (6-mer frequency, TF over GST control)"
same,binding signal,ELK1,"1.2 fold enrichment (6-mer frequency, TF over GST control)"
same,binding signal,GABPA,"1.26 fold enrichment (6-mer frequency, TF over GST control)"
same,binding signal,ERG,"1.09 fold enrichment (6-mer frequency, TF over GST control)"
same,binding signal,ELF1,"1.19 fold enrichment (6-mer frequency, TF over GST control)"
same,binding signal,EHF,"1.2 fold enrichment (6-mer frequency, TF over GST control)"
same,binding signal,SPI1,"1.08 fold enrichment (6-mer frequency, TF over GST control)"
same,binding signal,SPIB,"1.16 fold enrichment (6-mer frequency, TF over GST control)"
same,binding signal,ELK3,"1.29 fold enrichment (6-mer frequency, TF over GST control)"
same,binding signal,FEV,"1.13 fold enrichment (6-mer frequency, TF over GST control)"
same,binding signal,ETV5,"1.22 fold enrichment (6-mer frequency, TF over GST control)"
same,binding signal,HSF1,"1.01 fold enrichment (6-mer frequency, TF over GST control)"
same,binding signal,SPIC,"1.22 fold enrichment (6-mer frequency, TF over GST control)"
same,binding signal,ELF4,"1.27 fold enrichment (6-mer frequency, TF over GST control)"
same,binding signal,ELK4,"1.25 fold enrichment (6-mer frequency, TF over GST control)"
same,binding signal,ETV2,"1.01 fold enrichment (6-mer frequency, TF over GST control)"
same,binding signal,ELF3,"1.21 fold enrichment (6-mer frequency, TF over GST control)"
same,binding signal,CRX,"1 fold enrichment (6-mer frequency, TF over GST control)"
same,binding signal,ETV1,"1.06 fold enrichment (6-mer frequency, TF over GST control)"
